# Screening results deposited in PubChem BioAssay by National Center for Advancing Translational Sciences (NCATS).
# MARV entry inh: qHTS for inhibitors of binding or entry into cells for Marburg Virus; hit rate 1.8% among 300,000; Potency, µM (top dose mostly 37.8 µM), inactives show at the highest dose activity change, negative = inhibition, hits mostly inhibitors; Marburg virus pseudotyped entry inhibition, cell reporter; AID 540276, 2011; calls by dose curve; tested in HEK293 cells; note: potency is the fitted concentration of half-maximal effect
# Vaccinia Venus: qHTS for Stage-Specific Inhibitors of Vaccinia Orthopoxvirus: Venus Reporter Primary qHTS. Potency, µM (series often up to 36.5 µM), inactives show at the highest dose activity change, negative = inhibition, actives largely listed as inhibitors. Vaccinia virus Venus reporter expression, fluorescence. hit rate 0.46% among 330,000. AID 720580, 2013; calls by dose curve; tested in A549 cells; note: potency is the fitted concentration of half-maximal effect; nearly all actives have a fitted effect of over 30% in size
# VACV mCherry inh: qHTS for Stage-Specific Inhibitors of Vaccinia Orthopoxvirus: mCherry Reporter Primary qHTS; Vaccinia virus mCherry reporter infection, fluorescence; Potency, µM (highest dose often 36.5 µM), for inactives: at the highest dose activity change, negative = inhibition, most hits filed as inhibitors; hit rate 0.63% among 310,000; AID 720579, 2013; calls by dose curve; tested in A549 cells; note: potency is the fitted concentration of half-maximal effect; nearly all actives have a fitted effect of over 35% in size
# FMDV inh: High Throughput Screening for Foot and Mouth Disease Virus Antivirals; hit rate 1.2% among 410,000; Potency, µM (highest dose often 57.9 µM), for the others: top-dose activity change, negative = inhibition, most hits filed as inhibitors; FMDV antiviral cell-based qHTS; calls by dose curve; tested in HEK293T cells; note: read-out not given here; potency is the fitted concentration of half-maximal effect; nearly all actives have a fitted effect of over 45% in size
# LASV entry inh: qHTS for Inhibitors of binding or entry into cells for Lassa Virus | Lassa virus pseudotype entry inhibition, cell reporter | Potency, µM (highest dose often 37.9 µM), for the others: at the highest dose activity change, negative = inhibition, hits mostly inhibitors | AID 540256, 2011 | hit rate 1.2% among 300,000; calls by dose curve; tested in HEK293 cells; note: potency is the fitted concentration of half-maximal effect; nearly all actives have a fitted effect of over 50% in size
# HCMV inh: qHTS Assay for inhibitors of the human cytomegalovirus (HCMV). HFF cells, HCMV-luciferase reporter, 72 h; hits give low values. activity change, negative = inhibition, % at 57.5 µM. hit rate 4.5% among 410,000. AID 1259415, 2018; in the data active = activity change below about -60%; inconclusive = no clear call, values can overlap the other calls; inactive = above about -39%
#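 Human foreskin fibroblasts infected with luciferase-reporter HCMV at MOI 1 PFU/cell, compounds at two doses. Luciferase measured 72 h post infection; normalized to buffer-only basal and Salinomycin (10uM) controls.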
# Active calls of the source: *; i = inactive; u = inconclusive; x = no result shown; + = active, no number; [ ] = dose if it differs, or a comment. The list is not random: actives were taken first. Their share in the collection is about 6.5%. % is set by controls: 0 for no effect and ±100 for the full control effect.
SMILES,MARV entry inh,Vaccinia Venus,VACV mCherry inh,FMDV inh,LASV entry inh,HCMV inh
O=C(Cc1ccccc1[N+](=O)[O-])c1ccccc1,x,x,x,x,x,-6
COC(=O)C1=C(C(=O)OC)C(C(=O)OC)C(C(=O)OC)C(C(=O)OC)(C(=O)OC)C(C(=O)OC)=C1C(=O)OC (centres undefined),u,u,u,40µM*,u,11
O=C1CCC(=O)N1c1ccccc1OS(=O)(=O)c1ccccc1,u,-7%,-6%,-9%,6%,-97*
CN1CC(c2ccccc2)C2(SC(=S)N(Cc3ccco3)C2=O)C12C(=O)Nc1ccccc12 (centres undefined),u,x,x,u,u,-101*
CC(=O)OC(C)(C)/C=C/C(=O)[C@](C)(O)C1[C@H](O)C[C@@]2(C)C3CC=C4C(C[C@H](O)C(=O)C4(C)C)[C@]3(C)C(=O)C[C@]12C (some centres undefined),x,2.5µM*,0.5µM*,28µM*,x,x
CCCc1[nH]nc2c1C(c1ccccc1OCC)C(C#N)=C(N)O2 (centres undefined),-18%,x,x,-20%,-25%,-4
COc1ccccc1N1CCN(S(=O)(=O)c2c(C)sc3ncn(CC(=O)Nc4ccccc4F)c(=O)c23)CC1,17%[46.1 µM],-17%,-18%,-18%,1%[46.1 µM],0
CC1(C)CC(N2CCN(Cc3ccccc3)CC2)=CC(=[N+]2CCCCC2)C1,6.5µM*,-20%,i,u,u,+
COc1ccc(-n2c(CNc3ccc(C)cc3)nnc2SCc2ccccc2)cc1,u,-24%,u,-14%,11µM*,33
CCOc1cc(CNC(C)(C)CO)cc(Br)c1OCc1ccc(Cl)cc1Cl,18µM*,u,u,u,u,4
Cc1ccc(NC(=O)Cn2c(=O)n(Cc3ccco3)c(=O)c3oc4ccccc4c32)cc1C,x,-22%,u,-23%,13%[46.1 µM],1
Cc1ccc(NC(=S)NCCSc2ccc(Cl)cc2)c(C)c1,-29%,-13%,-3%,-16%,0%,-84*
COc1ccc(-c2noc(C3CCCN(C(=O)c4ccccc4)C3)n2)cc1 (centres undefined),x,-7%[7.34 µM],-11%[7.34 µM],7%,x,-7
O=S(=O)(N1CCCCC1)n1nnc2cc3ccccc3cc21,x,x,x,x,x,30
Nc1ncnc2c1ncn2[C@@H]1O[C@H](COP(=O)(O)OP(=O)(O)OC[C@H]2OC(O)[C@H](O)[C@@H]2O)[C@@H](O)[C@H]1O (some centres undefined),x,-10%,-4%,8%,x,x
O=C(c1ccccc1)C(CCC(CN1CCOCC1)C(=O)c1ccccc1)CN1CCOCC1 (centres undefined),u,7.9µM*,x,25µM*,14µM*,-105*
Cc1cc(OC(C)C(=O)N2CCN(CCc3ccccn3)CC2)ccc1Cl (centres undefined),u,2%,i,0%,9%[46.1 µM],-9
COc1ccc(CN2CCC3(CC2)c2ccccc2[C@@H](NC(=O)c2ccsc2)[C@@H]3OC)cc1O,x,-10%,-16%,2%,x,x
O=C(c1ccc(F)cc1)C1CCN(CCn2c(=O)[nH]c3ccccc3c2=O)CC1,11µM*,-19%,-1%,-14%,0%,-39
NC(=O)C1CCN(C2=C(Cl)C(=O)c3ccccc3C2=O)CC1,u,x,x,22µM*,u,79
CCOC(=O)C1CCCN(C(=O)c2nn(-c3ccc(C)cc3)c(=O)n(C)c2=O)C1 (centres undefined),x,-5%,0%,-14%,4%[46.1 µM],7
COc1c(C)cccc1C(=O)Nc1ccc(N2CCN(C(=O)c3ccccc3C)CC2)cc1,u,-30%,-20%,u,u,-36
COc1ccc(-c2cn(-c3ccccc3)c3[n+]2CCS3)cc1,u,-18%,-2%,u,u,-100*
CCN1C=CC(=C2C(=O)c3ccccc3C2=O)C=C1,1.8µM*,x,x,4.5µM*,0.65µM*,-89*
CN(C)CCNc1nc(-c2ccco2)c2c(c1C#N)CC(C)(C)OC2,-18%,x,x,-12%,2%,-100*
OC(CCN1CCCC1)(c1ccccc1)C1CCCCC1 (centres undefined),u,-17%,-17%,0%,u,-60*
O=[N+]([O-])c1cccnc1N1CCN(Cc2ccc3c(c2)OCO3)CC1,2%,-15%,-6%,-21%,0%,-16
Cc1ccc(N(CC(=O)NC2CCCCC2)C(=O)c2ccc(C)s2)cc1,u,-3%,-5%,x,13%,-63*
